# The full ranking holds about 110,000 compounds; the median of “z-score” is about -0.1, and the highest 2% start at about 2. The full list was thinned out, with the highest values kept by preference. The source made the active and inactive calls.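 The calls were made as follows: active = z-score in the third read window above 3 or below -3; inactive = the rest.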
# Target: Metabotropic glutamate receptor 8 (Rattus norvegicus) (UniProt P70579)
# Assay: rat mGluR8 modulators via GIRK flux, primary screen, cell-based, thallium flux, HTS (AID 488969)
# Settings: HEK293 rat mGluR8, GIRK (G protein-gated inwardly rectifying potassium channel) thallium flux, FluoZin2; at 10 µM; stronger effect = higher value; submaximal glutamate (EC20) added with thallium
# Chain of Metabotropic glutamate receptor 8 (Rattus norvegicus) (P70579 whole entry, looked up): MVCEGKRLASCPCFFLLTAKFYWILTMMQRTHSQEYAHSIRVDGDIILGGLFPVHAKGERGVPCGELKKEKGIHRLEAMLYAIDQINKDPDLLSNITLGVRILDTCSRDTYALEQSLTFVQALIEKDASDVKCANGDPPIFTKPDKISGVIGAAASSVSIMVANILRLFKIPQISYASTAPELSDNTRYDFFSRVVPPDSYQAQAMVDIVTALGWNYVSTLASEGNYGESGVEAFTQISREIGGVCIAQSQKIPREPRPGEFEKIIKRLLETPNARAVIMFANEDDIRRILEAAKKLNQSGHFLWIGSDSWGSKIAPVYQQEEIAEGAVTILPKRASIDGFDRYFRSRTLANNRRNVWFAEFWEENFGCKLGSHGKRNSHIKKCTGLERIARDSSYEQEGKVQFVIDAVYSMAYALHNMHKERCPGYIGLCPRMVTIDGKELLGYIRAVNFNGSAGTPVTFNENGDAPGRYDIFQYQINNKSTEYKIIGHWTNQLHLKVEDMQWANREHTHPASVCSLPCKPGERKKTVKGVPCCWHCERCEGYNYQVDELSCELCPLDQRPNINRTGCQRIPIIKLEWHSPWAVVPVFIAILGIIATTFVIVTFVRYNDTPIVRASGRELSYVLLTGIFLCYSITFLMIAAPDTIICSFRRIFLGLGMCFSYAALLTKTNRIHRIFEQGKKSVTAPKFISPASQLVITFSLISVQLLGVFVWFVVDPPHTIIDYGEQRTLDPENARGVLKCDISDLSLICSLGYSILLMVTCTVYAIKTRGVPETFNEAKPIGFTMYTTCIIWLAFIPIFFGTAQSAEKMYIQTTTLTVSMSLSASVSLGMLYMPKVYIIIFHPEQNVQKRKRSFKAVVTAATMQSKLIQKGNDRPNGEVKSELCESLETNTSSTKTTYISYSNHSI
row,SMILES,z-score
1,CCNC(=S)N/N=C/c1c(Cl)cccc1Cl,5.15 (active)
2,CCN(CC)C(=O)COc1ccc2oc(C)c(C(=O)OC)c2c1,3.23 (active)
3,CC1CC1C(=O)NCCc1ccc(Cl)cc1 (configuration not stated),1.05
4,NC(=O)COC(=O)c1cc(S(=O)(=O)N2CCOCC2)ccc1N1CCCCC1,-0.0501
5,CN(C)c1ccc(NC(=O)c2ccc([N+](=O)[O-])cc2Cl)cc1,-0.282
6,CN(C)CCCN1C(=O)CSC1c1ccccc1 (configuration not stated),-0.244
7,CCC(=O)n1nc(-c2ccccc2)nc1N,-0.874
8,COc1ccc(OC)c(C2C3=C(CCCC3=O)NC3=C2C(=O)CCC3)c1,-0.586
9,C=CCn1c(SCc2ccccc2)nc(O)cc1=O,2.19
10,CCOC(=O)c1sc2nc(CC(=O)OC)nc(NCc3ccco3)c2c1C,-0.245
11,O=C1CC(c2ccc(S(=O)(=O)NCCOc3ccccc3)cc2)CN1 (configuration not stated),0.129
12,CC1CN(C(=O)C2CC2)C(C)CN1C(=O)C1CC1 (configuration not stated),0.00492
13,CCN(CC)CCCn1c(C)cc2c(c1=O)C(c1ccccc1)C(C#N)=C(N)O2 (configuration not stated),0.538
14,CCOC(=O)c1sc(C)c2c(=O)n(CC)nnc12,0.154
15,COc1cc2c(C)nc3onc(-c4ccccc4)c3c2cc1OC,-0.241
16,Cc1ccc(-n2nnnc2SCC(=O)NCCC2=CCCCC2)c(C)c1,0.08

row,SMILES,z-score
1,Cc1cc(=O)oc2cc(OCC(=O)Nc3cccc(S(=O)(=O)N(C)C)c3)ccc12,-0.0464
2,CC1=CC(=Nc2c(C)n(C)n(-c3ccccc3)c2=O)C=C(C)C1=O,0.433
3,OC(CN1C2=NCCCN2c2ccccc21)c1ccc(Br)cc1 (configuration not stated),3.3 (active)
4,NC(=O)C(Cc1ccccc1)NS(=O)(=O)c1ccc(N2CCCC2=O)cc1 (configuration not stated),0.443
5,COc1cc(CNc2ccc(N3CCCC3)cc2)ccc1OCc1ccccc1F,-0.289
6,Cc1cccc(Sc2ccc([N+](=O)[O-])cc2[N+](=O)[O-])n1,-0.278
7,Cc1c(C(=O)Oc2ccc(F)cc2)sc2ncn(Cc3cccc(F)c3)c(=O)c12,-0.113
8,Cc1cc(C)c(Cn2cnc(-c3ccc([N+](=O)[O-])cc3)c2)c(C)c1,-0.0263
9,O=C(NCc1cccnc1)C1CCN(C(=O)c2ccc(Cl)cc2Cl)CC1,-0.0203
10,CCOC(=O)c1sc(NC(=O)c2ccco2)nc1-c1ccccc1,0.0322
11,COC(=O)c1cc2sc(Cl)cc2n1Cc1nc(-c2cccc(C)c2)oc1C,-0.256
12,C=CCNC(=O)COc1ccc(Br)cc1Cl,0.0502
13,Cc1cc(S(=O)(=O)n2cnc3cc([N+](=O)[O-])ccc32)ccc1Cl,-0.268
14,CCN(CC)S(=O)(=O)c1ccc(C(=O)Nc2nnc(C(C)C)s2)cc1,-0.2
15,CCN(CC)C(=O)CSc1ncnc2sc(-c3ccccc3)cc12,7.95 (active)
16,CCCCn1c(N)c(C(=S)NC(=O)CC(C)C)c(=O)n(C)c1=O,3.59 (active)

# Source: PubChem BioAssay AID488969 (Vanderbilt High Throughput Screening Facility, 2010)
